Experimental findings from ChEMBL document CHEMBL2218924, “A broad activity screen in support of a chemogenomic map for kinase signalling research and drug discovery” (Biochem J, 2013) are described below.

The target in experiment [1] is T1, cGMP-dependent protein kinase 1 (Homo sapiens) (UniProt Q13976).
T1 sequence (whole entry): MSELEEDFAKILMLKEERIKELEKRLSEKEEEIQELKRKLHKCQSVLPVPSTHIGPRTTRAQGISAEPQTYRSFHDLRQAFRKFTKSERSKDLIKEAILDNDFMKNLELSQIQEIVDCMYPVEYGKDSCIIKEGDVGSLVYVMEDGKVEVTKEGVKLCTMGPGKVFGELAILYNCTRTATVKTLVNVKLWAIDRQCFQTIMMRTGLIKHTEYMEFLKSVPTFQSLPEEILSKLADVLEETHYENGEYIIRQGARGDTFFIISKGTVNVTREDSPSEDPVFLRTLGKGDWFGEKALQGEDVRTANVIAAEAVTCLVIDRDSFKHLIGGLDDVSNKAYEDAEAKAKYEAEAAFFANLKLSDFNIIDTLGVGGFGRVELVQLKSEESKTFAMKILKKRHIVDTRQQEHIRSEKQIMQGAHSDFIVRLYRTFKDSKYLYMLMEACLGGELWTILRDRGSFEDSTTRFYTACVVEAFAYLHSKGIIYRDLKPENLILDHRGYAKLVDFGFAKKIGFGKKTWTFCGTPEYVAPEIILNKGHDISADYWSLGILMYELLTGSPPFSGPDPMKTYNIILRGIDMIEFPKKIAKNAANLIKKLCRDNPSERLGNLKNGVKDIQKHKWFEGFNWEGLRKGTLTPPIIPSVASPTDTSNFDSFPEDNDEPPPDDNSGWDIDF
Particulars: at 1 µM.

Experiment [2] concerns the target T1, cGMP-dependent protein kinase 1 (Homo sapiens). Particulars: at 10 µM.
Experiment [3] shares this target. Particulars: at 1 µM. The source holds these as a separate data set.
For experiment [4] the target is unchanged. Particulars: at 10 µM. This is another data set of the same source.
Experiment [5] has as its target T2, MAP kinase-activated protein kinase 5 (Homo sapiens) (UniProt Q8IW41).
T2 sequence (whole entry): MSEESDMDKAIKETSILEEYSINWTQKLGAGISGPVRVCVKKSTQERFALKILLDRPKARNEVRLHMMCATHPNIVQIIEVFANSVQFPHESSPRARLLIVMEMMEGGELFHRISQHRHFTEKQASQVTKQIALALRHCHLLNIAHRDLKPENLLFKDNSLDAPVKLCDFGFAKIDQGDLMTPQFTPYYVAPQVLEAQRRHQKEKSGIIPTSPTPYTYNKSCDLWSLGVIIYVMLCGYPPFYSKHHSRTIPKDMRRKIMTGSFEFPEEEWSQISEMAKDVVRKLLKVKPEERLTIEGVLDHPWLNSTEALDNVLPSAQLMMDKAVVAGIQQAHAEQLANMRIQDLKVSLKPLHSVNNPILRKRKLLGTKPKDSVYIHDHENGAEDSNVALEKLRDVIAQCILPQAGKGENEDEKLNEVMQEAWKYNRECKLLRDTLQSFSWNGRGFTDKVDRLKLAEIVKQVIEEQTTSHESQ
Particulars: at 1 µM.

Experiment [6] has as its target T2, MAP kinase-activated protein kinase 5 (Homo sapiens). Particulars: at 10 µM.
The target of experiment [7] is Serine/threonine-protein kinase N2 (Homo sapiens) (UniProt Q16513). Particulars: at 1 µM.
Serine/threonine-protein kinase N2 (Homo sapiens), sequence (Q16513 whole entry, looked up): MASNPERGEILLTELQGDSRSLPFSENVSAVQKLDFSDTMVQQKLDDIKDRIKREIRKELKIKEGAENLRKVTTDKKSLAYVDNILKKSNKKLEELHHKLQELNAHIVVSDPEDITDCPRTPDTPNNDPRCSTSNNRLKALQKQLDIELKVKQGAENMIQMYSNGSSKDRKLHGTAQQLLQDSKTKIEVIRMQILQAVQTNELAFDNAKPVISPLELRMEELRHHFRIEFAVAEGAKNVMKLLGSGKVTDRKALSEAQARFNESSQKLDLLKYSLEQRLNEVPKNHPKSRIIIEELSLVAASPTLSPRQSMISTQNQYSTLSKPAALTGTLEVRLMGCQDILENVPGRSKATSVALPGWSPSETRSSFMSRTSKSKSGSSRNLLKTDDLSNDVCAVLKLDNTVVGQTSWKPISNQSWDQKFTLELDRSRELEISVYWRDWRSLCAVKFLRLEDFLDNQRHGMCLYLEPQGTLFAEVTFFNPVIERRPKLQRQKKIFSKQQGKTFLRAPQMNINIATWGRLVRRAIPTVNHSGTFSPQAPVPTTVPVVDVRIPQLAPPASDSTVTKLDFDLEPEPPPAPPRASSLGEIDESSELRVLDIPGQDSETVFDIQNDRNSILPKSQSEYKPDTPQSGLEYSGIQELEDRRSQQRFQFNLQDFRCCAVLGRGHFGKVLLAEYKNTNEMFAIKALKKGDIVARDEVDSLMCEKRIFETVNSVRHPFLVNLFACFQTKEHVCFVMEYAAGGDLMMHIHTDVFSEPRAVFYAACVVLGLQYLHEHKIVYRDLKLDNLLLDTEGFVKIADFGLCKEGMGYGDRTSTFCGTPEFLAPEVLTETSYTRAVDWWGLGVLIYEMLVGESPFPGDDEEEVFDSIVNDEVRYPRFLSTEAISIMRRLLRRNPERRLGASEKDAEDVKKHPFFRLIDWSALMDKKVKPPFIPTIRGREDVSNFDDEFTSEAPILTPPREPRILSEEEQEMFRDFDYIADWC
For experiment [8] the target is unchanged. Particulars: at 10 µM.
Experiment [9] has as its target Tyrosine-protein kinase FRK (Homo sapiens) (UniProt P42685). Particulars: at 1 µM.
Experiment [10] shares this target. Particulars: at 10 µM.
Experiment [11] has as its target T3, Phosphorylase b kinase gamma catalytic chain, liver/testis isoform (Homo sapiens) (UniProt P15735).
T3 sequence (whole entry): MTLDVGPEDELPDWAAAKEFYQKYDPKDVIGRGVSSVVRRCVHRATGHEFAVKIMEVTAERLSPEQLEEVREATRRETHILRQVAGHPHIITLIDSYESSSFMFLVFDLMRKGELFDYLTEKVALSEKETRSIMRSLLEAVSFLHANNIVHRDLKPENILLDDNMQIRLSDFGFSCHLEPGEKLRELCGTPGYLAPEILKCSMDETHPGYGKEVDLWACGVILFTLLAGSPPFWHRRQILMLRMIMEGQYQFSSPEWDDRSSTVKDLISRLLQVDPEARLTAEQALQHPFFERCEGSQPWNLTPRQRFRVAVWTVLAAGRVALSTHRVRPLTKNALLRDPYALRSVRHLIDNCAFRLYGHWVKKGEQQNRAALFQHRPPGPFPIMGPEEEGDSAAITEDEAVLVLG
Particulars: at 1 µM.

Experiment [12] has as its target T3, Phosphorylase b kinase gamma catalytic chain, liver/testis isoform (Homo sapiens). Particulars: at 10 µM.
Experiment [13] addresses Serine/threonine-protein kinase pim-1 (Homo sapiens) (UniProt P11309). Particulars: at 1 µM.
Experiment [14] shares this target. Particulars: at 10 µM.
The target in experiment [15] is Serine/threonine-protein kinase pim-2 (Homo sapiens) (UniProt Q9P1W9). Particulars: at 1 µM.
Serine/threonine-protein kinase pim-2 (Homo sapiens), sequence (Q9P1W9 whole entry, looked up): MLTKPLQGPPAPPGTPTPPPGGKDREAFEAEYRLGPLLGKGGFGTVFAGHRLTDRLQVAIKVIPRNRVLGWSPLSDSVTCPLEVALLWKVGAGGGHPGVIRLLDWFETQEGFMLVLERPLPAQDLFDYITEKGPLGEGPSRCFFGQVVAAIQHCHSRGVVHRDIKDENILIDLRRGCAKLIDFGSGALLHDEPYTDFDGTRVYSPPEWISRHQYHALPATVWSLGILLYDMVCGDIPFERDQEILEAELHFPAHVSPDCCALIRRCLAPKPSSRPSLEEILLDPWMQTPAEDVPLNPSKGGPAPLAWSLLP
The target is the same in experiment [16]. Particulars: at 10 µM.
Experiment [17] concerns the target Serine/threonine-protein kinase pim-3 (Homo sapiens) (UniProt Q86V86). Particulars: at 1 µM.
For experiment [18] the target is unchanged. Particulars: at 10 µM.
The target of experiment [19] is Serine/threonine-protein kinase PLK1 (Homo sapiens) (UniProt P53350). Particulars: at 1 µM.
Serine/threonine-protein kinase PLK1 (Homo sapiens), sequence (P53350 whole entry): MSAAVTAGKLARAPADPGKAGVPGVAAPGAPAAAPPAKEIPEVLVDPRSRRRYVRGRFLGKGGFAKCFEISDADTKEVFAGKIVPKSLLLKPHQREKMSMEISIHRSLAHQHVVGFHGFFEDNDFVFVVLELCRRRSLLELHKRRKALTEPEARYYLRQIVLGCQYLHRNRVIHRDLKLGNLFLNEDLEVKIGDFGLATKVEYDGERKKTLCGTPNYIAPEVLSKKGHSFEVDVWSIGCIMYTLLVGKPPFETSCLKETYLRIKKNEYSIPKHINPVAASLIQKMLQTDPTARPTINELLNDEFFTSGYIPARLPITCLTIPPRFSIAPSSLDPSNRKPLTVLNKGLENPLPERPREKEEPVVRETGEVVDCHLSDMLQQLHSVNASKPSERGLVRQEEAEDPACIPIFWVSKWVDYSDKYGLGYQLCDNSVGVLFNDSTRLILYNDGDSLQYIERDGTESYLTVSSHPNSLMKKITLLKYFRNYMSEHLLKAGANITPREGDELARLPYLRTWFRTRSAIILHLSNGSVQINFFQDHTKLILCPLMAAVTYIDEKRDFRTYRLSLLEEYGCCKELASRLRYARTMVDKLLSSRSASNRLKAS
Experiment [20] shares this target. Particulars: at 10 µM.

Tyrosine-protein kinase FRK (Homo sapiens), sequence (P42685 whole entry): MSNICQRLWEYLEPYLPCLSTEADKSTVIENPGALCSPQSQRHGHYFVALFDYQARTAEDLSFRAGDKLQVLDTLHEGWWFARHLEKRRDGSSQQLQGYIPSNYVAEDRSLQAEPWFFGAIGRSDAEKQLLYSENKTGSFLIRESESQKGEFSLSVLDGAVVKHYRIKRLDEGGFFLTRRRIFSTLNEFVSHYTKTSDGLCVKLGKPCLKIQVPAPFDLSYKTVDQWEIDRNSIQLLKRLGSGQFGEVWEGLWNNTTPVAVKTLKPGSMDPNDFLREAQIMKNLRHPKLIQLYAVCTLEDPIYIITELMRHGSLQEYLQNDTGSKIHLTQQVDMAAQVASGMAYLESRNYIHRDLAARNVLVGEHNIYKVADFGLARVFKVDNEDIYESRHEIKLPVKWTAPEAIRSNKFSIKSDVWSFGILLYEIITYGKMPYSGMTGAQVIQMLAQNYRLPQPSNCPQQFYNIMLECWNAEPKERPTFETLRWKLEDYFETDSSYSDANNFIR
Serine/threonine-protein kinase pim-1 (Homo sapiens), sequence (P11309 whole entry, looked up): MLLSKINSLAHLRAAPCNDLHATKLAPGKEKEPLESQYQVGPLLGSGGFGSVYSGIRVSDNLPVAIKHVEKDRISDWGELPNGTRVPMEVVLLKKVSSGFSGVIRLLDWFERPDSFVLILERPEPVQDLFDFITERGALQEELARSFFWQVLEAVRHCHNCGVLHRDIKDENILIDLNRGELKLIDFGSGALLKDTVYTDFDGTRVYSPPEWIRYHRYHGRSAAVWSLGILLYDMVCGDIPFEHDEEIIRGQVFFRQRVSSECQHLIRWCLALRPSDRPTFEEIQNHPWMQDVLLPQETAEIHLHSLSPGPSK

Consider `COc1cc2ncnc(Nc3ccc(O)c(Br)c3)c2cc1OC`, for which the residual activity worked out at 94% in experiment [1]; 76% in experiment [2]; 70% in [3]; 47% in [4]; 77% in [5]; 70% in experiment [6]. Moreover, the residual activity in experiment [7] is 87%; in [8], 61%; in experiment [9] it was 35%; in experiment [10], 5%; in [11] it was 97%; in experiment [12], 94%. In addition, the residual activity in [13] came to 66%; in experiment [14], 29%; in experiment [15] it was 78%; in experiment [16], 66%; in experiment [17], 87%; in [18], 70%. The results for the residual activity in experiment [19] and in [20] were 64% and 54%, respectively.

As to `CO[C@H]1[C@@H](OC)C[C@H](C)[C@@H](OC)C2=CC(=O)C=C(NC(=O)/C(C)=C/C=C/[C@H](OC)[C@@H](OC(N)=O)/C(C)=C/[C@@H]1C)C2=O`, the residual activity in experiment [1] was determined as 102%; in experiment [2], 105%; in experiment [3], 85%; in experiment [4], 81%; in [5] it was 107%; in experiment [6] it was 95%. For the same molecule, the residual activity came to 111% in experiment [7]; 96% in experiment [8]; 114% in experiment [9]; 93% in [10]; 97% in [11]; 100% in experiment [12]. Moreover, the residual activity in experiment [13] was 85%; in experiment [14], 93%; in experiment [15], 99%; in [16] it was 129%; in experiment [17], 98%; in experiment [18], 96%. Further, the residual activity in [19] came to 86%; in experiment [20], 70%.

In the case of `CO[C@H]1C[C@@H]2CC[C@@H](C)[C@@](O)(O2)C(=O)C(=O)N2CCCC[C@H]2C(=O)O[C@H]([C@H](C)C[C@@H]2CC[C@@H](O)[C@H](OC)C2)CC(=O)[C@H](C)/C=C(\C)[C@@H](O)[C@@H](OC)C(=O)[C@H](C)C[C@H](C)/C=C/C=C/C=C/1C`, the residual activity is 101% in experiment [1]; 128% in experiment [2]; 86% in [3]; 85% in experiment [4]; 57% in [5]; 62% in experiment [6]. Besides, the residual activity in experiment [7] was found to be 95%; in experiment [8], 116%; in experiment [9], 95%; in [10] it was 112%; in [11] it was 94%; in experiment [12], 116%. Besides, the residual activity in [13] was 105%; in [14], 141%; in experiment [15] it was 110%; in [16] it was 142%; in experiment [17] it was 97%; in [18] it was 93%. In addition, the residual activity in experiment [19] worked out at 75%; in [20], 66%.

`CN(C)c1ccc(/C=C2\C(=O)Nc3ccccc32)cc1`: the residual activity in experiment [1] was 121%; in experiment [2], 115%; in experiment [3] it was 65%; in experiment [4], 84%; in experiment [5], 113%; in [6], 65%. Moreover, the residual activity in experiment [7] is 113%; in experiment [8] it was 120%; in experiment [9] it was 97%; in experiment [10], 76%; in experiment [11], 98%; in experiment [12] it was 85%. For the same molecule, the residual activity is 77% in experiment [13]; 93% in [14]; 92% in experiment [15]; 112% in experiment [16]; 106% in experiment [17]; 91% in experiment [18]. For the same molecule, the residual activity was 88% in experiment [19] and 76% in experiment [20].

In the case of `COc1ccc(S(=O)(=O)N(CCO)c2ccccc2CN(C)C/C=C/c2ccc(Cl)cc2)cc1`, the residual activity amounted to 101% in [1]; 99% in experiment [2]; 103% in experiment [3]; 86% in experiment [4]; 98% in [5]; 53% in experiment [6]. Besides, the residual activity in experiment [7] was found to be 95%; in [8] it was 69%; in experiment [9], 100%; in experiment [10] it was 125%; in [11], 116%; in [12], 83%. The residual activity in experiment [13] worked out at 96%; in experiment [14], 73%; in experiment [15], 143%; in experiment [16] it was 137%; in experiment [17], 86%; in [18], 82%. For the same molecule, the figures for the residual activity in experiment [19] and in experiment [20] were 76% and 72%, respectively.

Turning to `Cc1nc2cc3nc(-c4cccs4)cnc3cc2n1C`, the residual activity in experiment [1] turned out to be 117%; in [2], 96%; in [3] it was 99%; in [4], 103%; in [5], 81%; in [6], 56%. For the same molecule, the residual activity in experiment [7] was determined as 97%; in [8], 100%; in experiment [9], 99%; in experiment [10], 76%; in [11] it was 94%; in experiment [12], 111%. Moreover, the residual activity was determined as 100% in experiment [13]; 101% in experiment [14]; 90% in experiment [15]; 121% in experiment [16]; 101% in experiment [17]; 102% in [18]. Also, the residual activity in experiment [19] was determined as 118%; in experiment [20], 85%.

For `CCC(=O)Nc1ccc2ncnc(Nc3cccc(Br)c3)c2c1`, the residual activity in experiment [1] came out at 108%; in experiment [2], 96%; in [3], 89%; in experiment [4] it was 81%; in [5], 74%; in experiment [6] it was 74%. For the same molecule, the residual activity in experiment [7] was determined as 90%; in experiment [8], 99%; in experiment [9], 94%; in [10] it was 59%; in [11] it was 90%; in [12] it was 108%. Besides, the residual activity in experiment [13] is 80%; in experiment [14], 86%; in experiment [15], 104%; in [16], 94%; in experiment [17], 92%; in experiment [18], 85%. For the same molecule, the residual activity in [19] is 93%; in experiment [20], 71%.
